# Reference: paper PMC5540273 (PLoS ONE, 2017)
# Legend:
# [1] = tested on: ERBB2
# [2] = tested on: FLT1
# [3] = tested on: T1, ERK5
# T1 construct: gene MAPK7
# [4] = tested on: T2, FAK
# T2 construct: gene PTK2
# [5] = tested on: FGFR1
# [6] = tested on: FGFR2
# [7] = tested on: FGFR3
# [8] = tested on: FGFR4
# [9] = tested on: FLT3
# 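Also: kd values determined as follow-up on hits from a single-replicate KINOMEscan panel screen.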
smiles,measurement,setting,value
Cc1ccc(Oc2ccc(Nc3ncnc4cc[nH]c34)cc2C)cn1,Kd,[1],6.5 nM
same,Kd,[2],> 10000 nM
O=C(Nc1n[nH]c2nc(-c3ccccc3)c(Br)cc12)C1CC1 [SB-708998],Kd,[3],> 10000 nM
CCc1nc(-c2cccc(C)c2)c(-c2ccncc2)s1,Kd,[4],> 10000 nM
O=C(NCc1cccs1)c1cc(C(=O)c2c(Cl)cccc2Cl)c[nH]1 [GW823670],Kd,[4],> 10000 nM
FC(F)(F)c1ccc(-c2ncn(CCCN3CCOCC3)c2-c2ccncc2)cc1 [SB-217780],Kd,[5],> 10000 nM
COc1cc(OC)cc(-c2cc3cnc(N)nc3nc2NC(=O)NC(C)(C)C)c1,Kd,[5],66 nM
same,Kd,[6],310 nM
same,Kd,[7],110 nM
Nc1ncnc2c1ncn2-c1cccc(F)c1 [SKF-97560],Kd,[8],> 10000 nM
COc1ccc(Nc2nccc(N3CCC(NS(=O)(=O)c4ccc(NC(C)=O)cc4)C3)n2)cc1 (centres unmarked) [GSK1379729],Kd,[8],> 10000 nM
COc1cc2nccc(Nc3ccc(OCc4ccc(NC(C)=O)cc4)cc3)c2cc1OC.Cl [GW440135],Kd,[2],680 nM
Cl.NS(=O)(=O)c1cccc(Nc2cc(-c3ccc(F)cc3)n[nH]2)c1 [GW824645],Kd,[9],7.5 nM
COc1ccc(-n2cnc3c(N)ncnc32)cc1 [SKF-97236],Kd,[9],120 nM
